Several values for one entry are separate records, joined by “and”; a condition that tells them apart may be missing. Equal entries are not always repeated. In all, about 5,500 compounds went through this assay and about 2,000 (36%) were called active. Inconclusive results (about 18%) are left out. Cut-off read from the data, not from the text of the source: active = normalized growth mostly below about 0.91 (no sharp cut-off); inconclusive = no clear call, values can overlap the other calls; inactive = mostly above about 0.92. The list shows a part of the results.
Assay: chemical genetic growth profiling, strain panel (AID 1159580);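 note: tested at 20 µM; growth read once vehicle control cultures reached saturation at 30 °C; 1 = growth at the plate median or of vehicle wells; lower values mean less growth of the strain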
Settings: S. cerevisiae deletion strains, growth OD

Measured: normalized growth

COc1cc(OC)c2c(OC)c(-c3ccc4c(c3)OCO4)c(=O)oc2c1
inactive: locus YAL013W, strain DEP1, stronger effect = lower value 0.982 | locus YAL021C, strain ccr4, stronger effect = lower value 0.968 | locus YAL026C, strain drs2, stronger effect = lower value 0.957 | locus YAL030W, strain snc1, stronger effect = lower value 0.975 | locus YBL061C, strain skt5, stronger effect = lower value 0.955 | locus YBR009C, strain hhf1, stronger effect = lower value 0.934 | locus YBR021W, strain FUR4, stronger effect = lower value 0.975 | locus YBR023C, strain chs3, stronger effect = lower value 0.943 | locus YBR171W, strain sec66, stronger effect = lower value 1 | locus YBR229C, strain ROT2, stronger effect = lower value 0.987 | locus YBR231C, strain swc5, stronger effect = lower value 0.954 | locus YBR279W, strain paf1, stronger effect = lower value 0.969 | locus YCL011C, strain gbp2, stronger effect = lower value 0.966 | locus YCL016C, strain dcc1, stronger effect = lower value 0.969 | locus YCL029C, strain bik1, stronger effect = lower value 0.995 | locus YCL061C, strain MRC1, stronger effect = lower value 0.985 | locus YCL069W, strain vba3, stronger effect = lower value 1.01 | locus YCR088W, strain abp1, stronger effect = lower value 0.988 | locus YDL005C, strain med2, stronger effect = lower value 0.983 | locus YDL035C, strain GPR1, stronger effect = lower value 0.987 | locus YDL040C, strain nat1, stronger effect = lower value 0.971 | locus YDL074C, strain BRE1, stronger effect = lower value 0.93 | locus YDL101C, strain DUN1, stronger effect = lower value 0.982 | locus YDL134C, strain PPH21, stronger effect = lower value 0.986 | locus YDL185W, strain tfp1, stronger effect = lower value 0.996 | locus YDL192W, strain arf1, stronger effect = lower value 0.979 | locus YDR001C, strain nth1, stronger effect = lower value 0.98 | locus YDR069C, strain doa4, stronger effect = lower value 0.982 | locus YDR101C, strain arx1, stronger effect = lower value 0.975 | locus YDR150W, strain NUM1, stronger effect = lower value 1.01 | locus YDR159W, strain sac3, stronger effect = lower value 0.951 | locus YDR162C, strain NBP2, stronger effect = lower value 0.973 | locus YDR195W, strain ref2 1.05 | locus YDR297W, strain sur2, stronger effect = lower value 0.974 | locus YDR318W, strain mcm21, stronger effect = lower value 0.976 | locus YDR334W, strain swr1, stronger effect = lower value 0.983 | locus YDR335W, strain msn5, stronger effect = lower value 1.01 | locus YDR388W, stronger effect = lower value 0.972 | locus YDR502C, strain sam2, stronger effect = lower value 0.956 | locus YEL003W, strain gim4, stronger effect = lower value 0.971 | locus YEL037C, strain rad23, stronger effect = lower value 0.986 | locus YEL061C, strain CIN8 (second series), stronger effect = lower value 1 | locus YEL061C, strain CIN8, stronger effect = lower value 0.996 | locus YER015W, strain faa2, stronger effect = lower value 0.96 | locus YER016W, strain bim1, stronger effect = lower value 0.974 | locus YER110C, stronger effect = lower value 0.972 | locus YER111C, strain swi4, stronger effect = lower value 1.02 | locus YER155C, strain BEM2 (second series), stronger effect = lower value 0.897 | locus YER155C, strain BEM2, stronger effect = lower value 0.988 | locus YER167W, strain BCK2, stronger effect = lower value 0.99 | locus YFR010W, strain ubp6, stronger effect = lower value 1.01 | locus YGL078C, strain dbp3, stronger effect = lower value 0.99 | locus YGL086W, strain mad1, stronger effect = lower value 0.976 | locus YGL167C, strain pmr1, stronger effect = lower value 0.963 | locus YGL173C, strain kem1, stronger effect = lower value 0.98 | locus YGL227W, strain vid30, stronger effect = lower value 1 | locus YGL240W, strain doc1, stronger effect = lower value 0.941 | locus YGL248W, strain PDE1, stronger effect = lower value 0.985 | locus YGL253W, strain hxk2, stronger effect = lower value 0.936 | locus YGR078C, strain PAC10, stronger effect = lower value 0.962 | locus YGR135W, strain pre9, stronger effect = lower value 0.931 | locus YGR229C, strain SMI1, stronger effect = lower value 0.921 | locus YGR252W, strain gcn5, stronger effect = lower value 0.903 | locus YHR013C, strain ard1, stronger effect = lower value 0.962 | locus YHR027C, strain rpn1, stronger effect = lower value 0.999 | locus YHR030C, strain SLT2, stronger effect = lower value 0.993 and 0.954 | locus YHR079C, strain IRE1 (second series), stronger effect = lower value 0.976 | locus YHR079C, strain IRE1, stronger effect = lower value 0.948 | locus YHR094C, strain hxt1, stronger effect = lower value 0.994 | locus YHR129C, strain ARP1, stronger effect = lower value 0.989 | locus YHR142W, strain chs7, stronger effect = lower value 0.882 | locus YHR200W, strain rpn10, stronger effect = lower value 0.981 | locus YIL066C, strain RNR3, stronger effect = lower value 0.982 | locus YIL073C, strain SPO22, stronger effect = lower value 0.978 | locus YIL125W, strain kgd1, stronger effect = lower value 0.997 | locus YIR030C, strain dcg1, stronger effect = lower value 0.975 | locus YJL092W, strain hpr5, stronger effect = lower value 0.994 | locus YJL095W, strain BCK1 (second series), stronger effect = lower value 0.97 | locus YJL095W, strain BCK1, stronger effect = lower value 0.915 and 0.957 | locus YJL115W, strain asf1, stronger effect = lower value 1 | locus YJL129C, strain trk1, stronger effect = lower value 0.97 | locus YJL134W, strain LCB3, stronger effect = lower value 0.991 | locus YJL154C, strain vps35, stronger effect = lower value 0.993 | locus YJL164C, strain tpk1, stronger effect = lower value 0.946 | locus YJL166W, strain qcr8, stronger effect = lower value 0.931 | locus YJL168C, strain set2, stronger effect = lower value 0.976 | locus YJL187C, strain SWE1 (second series), stronger effect = lower value 0.977 | locus YJL187C, strain SWE1, stronger effect = lower value 0.971 | locus YJR043C, strain POL32, stronger effect = lower value 1.01 | locus YJR066W, strain TOR1, stronger effect = lower value 0.95
active: locus YDR137W, strain rgp1, stronger effect = lower value 0.777 | locus YDR392W, strain spt3, stronger effect = lower value 0.477

— PubChem BioAssay AID1159580 (chemical genetic matrix, 2015)
